IL2 activator = IL-2 activation; 360,000 compounds, 0.065% hits; AID 652025; activation, % (series mostly up to about 46 µM); IL-2 activation reporter assay, cell-based qHTS; stimulated with anti-CD3/CD4/CD28 beads; in transgenic mouse T cells; in the data active = activation above about 50%; inconclusive = mostly about 30% to 49%
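Quantitative HTS in unstimulated transgenic mouse T cells, with memory T cells as non-tolerant control and PMA/ionomycin as tolerance-bypass control. Compound pretreatment lasted 60 minutes before 18 h bead stimulation; EGFP/DsRed fluorescence read.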
BCR signal inh = inhibitors of chronic active B-cell receptor signaling | ABC-DLBCL IkBa-CBG/CBR reporter, luminescence ratio, 4 h | Potency, µM (titrated, usually from 46.1 µM), usual class: inhibitors | 340,000 compounds, 0.05% hits; active = well fitted inhibition curve with a large enough effect in the signal ratio, with a control signal flat, not every such curve was filed as active; inconclusive = small, poorly fitted or top-dose-only effect, or effect the other way, or a change in a side signal; the % refers to the signal ratio
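Cell line TMD8 (human ABC DLBCL), stably expressing tet-inducible CBG68-IkBa fusion and CBR; IMDM/0.5% FBS; cpd up to 46 uM; dox induction, 4 h, 37C/5% CO2; dual luminescence; green/red ratio; MG132 control.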
Nrf2 ARE act = activators of Nrf2 (ARE) signaling. AREc32 ARE-luciferase reporter (MCF7-derived line), luminescence, 24 h. Potency, µM (series often up to 46.1 µM), actives largely listed as activators. 410,000 compounds, 0.31% hits. AID 624171; also: nearly all actives have a fitted effect of over 65% in size
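Cells of the AREc32 ARE-luciferase line are plated in OPTI-MEM containing 5% FBS and left overnight at 37 deg C. Compounds are pinned in, incubation continues 24 hr, and firefly luciferase signal is then measured.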
a7 integrin act = integrin-mediated muscular dystrophy alleviation activation; alpha7betagal myoblasts, beta-gal FDG fluorescence, 48 h; Potency, µM (titrated, usually from 38.3 µM), hits mostly activators; 350,000 compounds, 0.064% hits; also: nearly all actives have a fitted effect of over 60% in size
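alpha7betagal+/- myoblasts (passage 13, 250/well) treated 48 h at 37C with compounds at 1:260 dilution of DMSO stock. Lysed, then beta-galactosidase activity read as FDG fluorescence (ex 480/em 540) after 30 min, with pre-read for autofluorescence.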
N370S GC mod = inhibits or activates N370S mutant glucocerebrosidase; P04062; N370S GC spleen homogenate, 4MU-glucoside fluorescence; Potency, µM (series often up to 59.4 µM), actives largely listed as inhibitors; 330,000 compounds, 0.092% hits
BRCA1 expr up = activators of BRCA1 expression | Potency, µM (top dose mostly 46.1 µM), usual class: activators | MCF7-BRCA1-FFLuc reporter, luminescence, 48 h; response scale: scaled: vehicle 0%, 10 µM genistein 100% | 380,000 compounds, 1.1% hits | AID 624202; also: nearly all actives have a fitted effect of over 80% in size
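First, MCF7-BRCA1-FFLuc cells (2000/well) attach for 2 h; next, compounds are pin-added and incubated 48 h at 37 °C; finally, luciferase reagent is added and luminescence read after 15 min.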
A number is an active result; i = inactive; ? = inconclusive; nt = no result shown; [ ] = dose if it differs, or a comment. Sampled rows, rich in hits. Any-hit rate of the full collection: about 1.4%. Unless noted, calls follow the shape of the dose curve; as a rule, active = well fitted curve in the direction sought with a large enough effect; inconclusive = small, poorly fitted or top-dose-only effect, or another doubt; inactive = no such curve, though single readings can be large; an effect the other way counts as inactive or inconclusive.

SMILES	IL2 activator	BCR signal inh	Nrf2 ARE act	a7 integrin act	N370S GC mod	BRCA1 expr up
O=C(N/N=C/c1ccncc1)c1cccs1	i	?	i	i	i	12.6µM
O=C(CCS(=O)(=O)Cc1ccccc1)Nc1ncc([N+](=O)[O-])s1	i	i	12.6µM	i	i	8.91µM
CNc1cccc(-c2ccc(C(C)=O)s2)n1	i	nt	i	nt	nt	6.3µM
Cc1ccc(CNC(=S)NC2CCCCC2)cc1	i	i	i	?	i	i
C/C(=N\OCC(=O)Nc1ccccc1Br)c1cccs1	i	?	22µM	i	i	i
Cc1c(C)n(Cc2ccc(Cl)cc2)c2ccc(C(=O)NCCN3CCOCC3)cc12	i	i	i	i	10µM	i
COc1ccc(CCNC(=O)Cn2nnc(C(=O)Nc3ccc(Br)cc3)c2N)cc1OC	i	i	i	11µM	i	i
N=c1oc2cc(O)ccc2cc1C(=O)Nc1ccc(F)cc1	i	?	i	i	?	1.6µM
CC(=O)c1c(C)[nH]c2ccc(OCC(O)CNCCc3ccccc3)cc12 (centres undefined)	nt	nt	nt	nt	nt	i
Cn1c(NCc2ccccc2Cl)nc2ccccc21	i	nt	i	i	nt	3.5µM
CCCNC(=O)/C=C/c1ccc(C(C)C)cc1	i	?	i	i	i	13µM
CC(C)OC(=O)n1c(=S)oc2ccccc21	i	?	i	i	i	i
O=c1cc(-c2cccc(F)c2)[nH]c2ccccc12	i	21µM	i	i	i	i
COc1ccc2nccc(/C=C/c3ccc(N(C)C)cc3)c2c1	nt	nt	nt	nt	nt	i
CNc1ccc(/C=C/c2ccnc3ccccc23)cc1	nt	nt	nt	nt	nt	i
Oc1ccccc1Nc1nc(NCc2ccccc2)c2ccccc2n1	i	?	i	?	11.2µM	i
Cc1cc(/C=C2/C(=O)NN(c3ccccc3)C2=O)c(C)n1-c1ccc(O)cc1	i	?	i	i	8.9µM	i
Nc1ccc(C#Cc2ccc3c(=O)c4ccccc4oc3c2)cc1	i	i	i	i	i	10µM
Cn1c(SCC(=O)C(C)(C)C)nnc1-c1cccnc1	i	i	i	i	i	i
Cc1nc(SCC(=O)Nc2nsc(-c3ccc(C(C)(C)C)cc3)n2)c2c3c(sc2n1)CCCC3	nt	nt	i	nt	nt	nt
CC1(C)OB(c2cnc(C#N)nc2)OC1(C)C	nt	nt	nt	nt	nt	i
O=C(COC(=O)CNC(=O)c1ccccc1)Nc1nc(-c2ccccc2)cs1	i	i	i	i	i	6.3µM
O=C(Nc1ccc2nccnc2c1)Nc1ccccc1Cl	i	?	i	i	i	10µM
NNC(=O)c1ccc(C(=O)N(c2ccccc2)c2ccccc2)cc1	nt	nt	nt	nt	nt	i
COc1ccc(C2Nc3ccccc3C(=O)N2Cc2ccccc2)cc1COc1ccc([N+](=O)[O-])cc1 (centres undefined)	nt	nt	nt	nt	nt	i
SMILES	IL2 activator	BCR signal inh	Nrf2 ARE act	a7 integrin act	N370S GC mod	BRCA1 expr up
O=C(C[n+]1cccc(Cl)c1)c1ccc(O)c(O)c1	nt	nt	nt	nt	nt	i
COc1ccc(CNC(=O)Cn2cccc2C(=O)c2ccccc2)cc1	i	i	i	i	i	11.2µM
O=C(c1ccc(OCC2CCCO2)cc1)N1CCc2ccccc2C1 (centres undefined)	i	i	i	i	i	11µM
Cc1nc(NC(=O)c2cnccn2)ccc1Br	i	1µM	i	i	i	?
CN(C)c1ccc(/C=C/c2ccnc3ccc(-c4ccccc4)cc23)cc1	nt	nt	nt	nt	nt	i
Nc1ccc(-c2nc3ncccc3o2)c(Cl)c1	i	?	i	i	i	?
O=C(N/N=C/c1ccc(-c2ccccc2[N+](=O)[O-])o1)c1cncc(Br)c1	i	i	i	i	i	i
O=C(CN1C(=O)/C(=C/c2cccc(Cl)c2)SC1=S)NC1C=CS(=O)(=O)C1 (centres undefined)	i	?	14µM	i	i	i
Cc1nc2ccc(NC(=O)c3ccccc3)cc2s1	i	?	i	i	i	3.55µM
c1coc(CNc2nc[n+]3c4c2ncn4CC3)c1	nt	nt	nt	nt	nt	i
COc1cc(/C=C/c2ccc(O)cc2)cc(OC)c1	i	12.6µM	i	i	i	?
NC(=O)c1ccccc1NC(=S)NC(=O)CCc1ccccc1	i	?	i	i	i	i
COc1ccc(Nc2ncnc3sccc23)cc1	i	i	i	i	i	7.08µM
CCc1nnc(NC(=O)c2ccc3ncsc3c2)s1	i	?	i	i	i	i
c1ccc(CCc2nc(-c3cccnc3)no2)cc1	i	?	i	i	i	10µM
COc1ccc(Cl)cc1NC(=O)c1ccco1	i	i	5.01µM	i	i	i
COc1cccc(C(=O)Nc2ccc3nc(N4CCOCC4)cc(C)c3c2)c1	i	?	i	i	10µM	i
O=C(Nc1ccc(O)cc1)c1cc2ccccc2c(=O)s1	i	?	i	i	i	i
O=C(NCCCN1CCCCC1)c1ccc2c(c1)ncn2C1CCCC1	i	i	i	i	i	i
Cc1cc(C)c(NC(=O)CN2c3ccccc3S(=O)(=O)c3ccccc32)c(C)c1	nt	nt	i	nt	nt	nt
COc1ccc(CN2C(=O)CS/C2=N/N=C/c2ccccc2)cc1	i	i	i	i	i	3.98µM
O=S(=O)(c1cccc(F)c1)N1CCN(c2nc(-c3cccs3)nc3ccccc23)CC1	nt	nt	nt	nt	nt	i
CCCn1[nH]cc(SC)c(=O)c1=O	51	i	i	i	i	i
O=C(Nc1ccc(CN2CCCCC2)cc1)Nc1ccccc1Cl	i	i	i	i	i	7.08µM
Nc1nnc(-c2cc3ccccc3oc2=O)s1	i	?	i	i	i	7.94µM
SMILES	IL2 activator	BCR signal inh	Nrf2 ARE act	a7 integrin act	N370S GC mod	BRCA1 expr up
CC1(C)CCC(=O)N2CC[C@H]3C[C@H](OC(=O)Nc4ccccc4)C[C@@H]1[C@H]32	i	?	i	i	i	?
COCCN1C=C(C(=O)OC)C(c2ccccc2Cl)C(C(=O)OC)=C1	i	i	i	8.9µM	?	i
O=C1OC(c2ccccc2)=C/C1=C/N1CCOCC1	i	i	i	i	i	12.6µM
CC1(C)C([N+](=O)[O-])C(c2ccc(O)cc2)NC(c2ccc(O)cc2)C1[N+](=O)[O-] (centres undefined)	i	i	i	i	8.9µM	i
Cc1cccc(N2CCN(C(=O)c3cc(COc4ccc(F)c(F)c4)on3)CC2)n1	i	i	i	i	i	i
CCc1ccccc1N=Cc1c(C)c(C#N)c2[nH]c3ccccc3n2c1=O	123.4	nt	i	i	nt	i
O=C(CSc1ccc(Br)cc1)NC1CCCCCC1	i	i	i	i	nt	i
O=S1(=O)CCOC[C@H](CC2CCCCC2)N1Cc1ccccc1Br	i	i	i	i	i	i
COc1ccc(CCNC(=O)c2cccn2C)cc1	i	i	i	i	i	2.8µM
